Test systems include SR leukemia; RPMI-8226 leukemia; OVCAR-8 ovarian; OVCAR-5 ovarian; OVCAR-4 ovarian; SK-OV-3 ovarian; IGROV1 ovarian; OVCAR-3 ovarian; HS 578T breast; NCI/ADR-RES ovarian; T-47D breast; BT-549 breast; SW-620 colon; MCF7 breast; HCT-116 colon; HCC-2998 colon; KM12 colon; MDA-MB-435 melanoma.
Common to all, as to assay: NCI-60 one-dose screen, 48 h (100 = growth as untreated, 0 = no growth, -100 = all killed)
What all share (details): 10 µM unless noted

About 83,000 compounds went through this panel and 20% of them were active in at least one assay; those are over-represented in the sample as a whole.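 Step 1: grow cells in 96-well plates. Step 2: add test compound at a single concentration. Step 3: incubate 48 h. Step 4: record percent growth.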 Unmarked numbers belong to inactive results. Active and inactive are the calls of the source. How the source made its calls: active means growth percent below 10; inactive means the rest.

The values below come from PubChem BioAssay (NCI).

On to `C/C(=C(/c1ccc(O)cc1)c1ccc(OCCN2CCCC2)cc1)c1ccccc1`, for which the growth with SR leukemia was -11.3% (active); in the test with RPMI-8226 leukemia, 11.9%; in the test on OVCAR-8 ovarian, 83%; with OVCAR-5 ovarian, 80.5%; with OVCAR-4 ovarian, 54.5%; in the test with SK-OV-3 ovarian it was 80.1%. Further, the growth was 76.1% with IGROV1 ovarian; 74% in the test on OVCAR-3 ovarian; 66.8% in the test on HS 578T breast; 62.9% in the test on NCI/ADR-RES ovarian; 28.5% in the test with T-47D breast; 64% in the test with BT-549 breast. Moreover, the growth with SW-620 colon was 67.8%; in the test with MCF7 breast it was 22.2%; in the test on HCT-116 colon, 41.2%; with HCC-2998 colon, 66.3%; in the test with KM12 colon, 51.6%.

In the case of `CC[C@H](CO)Nc1nc(NCc2ccccc2)n2ncc(C(C)C)c2n1`, the growth in the test with SR leukemia was -44.9% (active); with RPMI-8226 leukemia, -40.6% (active); in the test with OVCAR-8 ovarian, 28.6%; in the test with OVCAR-5 ovarian it was 22.4%; with OVCAR-4 ovarian, 11.8%; in the test with SK-OV-3 ovarian it was 51.5%. The growth is 14.5% in the test on IGROV1 ovarian; 5.88% (active) in the test on OVCAR-3 ovarian; 7.24% (active) in the test on HS 578T breast; 19.5% with NCI/ADR-RES ovarian; 28.3% in the test on T-47D breast; 11.3% in the test with MDA-MB-435 melanoma. The growth is 1.96% (active) in the test on SW-620 colon; 2.6% (active) in the test with MCF7 breast; 13.7% with HCT-116 colon; -27.9% (active) with HCC-2998 colon; 1.41% (active) in the test on KM12 colon.

As to `CCC(C)[C@@H]1NC(=O)[C@@H]2CCCN2C(=O)[C@H](Cc2ccccc2)NC(=O)[C@@H]2CCCN2C(=O)[C@H](Cc2ccccc2)NC(=O)[C@@H]2CCCN2C(=O)[C@H](Cc2ccccc2)NC1=O` (stereo partly drawn), the growth in the test on SR leukemia was 83.7%; in the test with RPMI-8226 leukemia it was 85.7%; with OVCAR-8 ovarian, 113%; in the test on OVCAR-5 ovarian, 105%; in the test with OVCAR-4 ovarian, 106%; with SK-OV-3 ovarian it was 103%. The growth was 120% in the test on IGROV1 ovarian; 126% in the test with OVCAR-3 ovarian; 106% in the test on HS 578T breast; 112% in the test with NCI/ADR-RES ovarian; 98.9% in the test with T-47D breast; 109% with BT-549 breast. In addition, the growth is 105% in the test on SW-620 colon; 87.5% in the test with MCF7 breast; 113% with HCT-116 colon; 106% in the test with HCC-2998 colon; 121% with KM12 colon.

In the case of `CCC(c1ccccc1)C(CC)c1ccc(O)c(O)c1` (stereo not drawn), the growth with SR leukemia was 55.3%; in the test on RPMI-8226 leukemia, 102%; in the test with OVCAR-8 ovarian, 102%; in the test on OVCAR-5 ovarian it was 115%; with OVCAR-4 ovarian it was 82.4%; in the test on SK-OV-3 ovarian, 112%. The growth with IGROV1 ovarian is 96.5%; with OVCAR-3 ovarian, 86%; in the test with HS 578T breast it was 87.1%; with NCI/ADR-RES ovarian it was 96.1%; in the test with T-47D breast, 80.5%; in the test with BT-549 breast it was 110%. For the same compound, the growth with SW-620 colon is 97.3%; with MCF7 breast, 98.7%; in the test with HCT-116 colon it was 88.2%; in the test with HCC-2998 colon, 97.5%; in the test with KM12 colon it was 90.9%.

As to `COc1cc(NCCCCN=C(N)NC(N)=NC(C)C)c2ncccc2c1`, the growth with SR leukemia is 98.2%; with RPMI-8226 leukemia, 17.5%; with OVCAR-8 ovarian it was 45.4%; in the test on OVCAR-5 ovarian, 87.2%; in the test on OVCAR-4 ovarian it was -9.62% (active); in the test on SK-OV-3 ovarian, 100%. For the same compound, the growth is -31.9% (active) in the test with IGROV1 ovarian; -43.7% (active) with OVCAR-3 ovarian; 100% in the test on HS 578T breast; 109% in the test with NCI/ADR-RES ovarian; -8.55% (active) in the test on T-47D breast; 110% with MDA-MB-435 melanoma. Further, the growth was 62.9% in the test on SW-620 colon; -94.3% (active) in the test on MCF7 breast; 1.56% (active) with HCT-116 colon; 11.9% in the test on HCC-2998 colon; 20.1% in the test with KM12 colon.

Take `CC/C=C\C[C@H](O)C/C=C1/C(=O)C=C[C@@H]1C/C=C\CCCC(=O)NC`: the growth was -27% (active) in the test with SR leukemia; -3.18% (active) in the test with RPMI-8226 leukemia; 11.1% in the test on OVCAR-8 ovarian; 20.2% in the test on OVCAR-5 ovarian; 44.4% in the test on OVCAR-4 ovarian; 11.4% in the test on SK-OV-3 ovarian. Moreover, the growth is 7.71% (active) in the test with IGROV1 ovarian; 4.67% (active) in the test on OVCAR-3 ovarian; 47.7% in the test with HS 578T breast; 6.92% (active) in the test with NCI/ADR-RES ovarian; -0.635% (active) in the test with T-47D breast; -4.05% (active) in the test with BT-549 breast. Moreover, the growth in the test with SW-620 colon was 7.47% (active); with MCF7 breast it was 8.89% (active); in the test on HCT-116 colon it was -65% (active); in the test on HCC-2998 colon, -90.7% (active); with KM12 colon it was -44.3% (active).

For the compound `Clc1ccc(-c2nnc(COc3ccccc3Cl)o2)cc1`, the growth with SR leukemia is 83.3%; in the test on RPMI-8226 leukemia, 88.7%; in the test on OVCAR-8 ovarian it was 76.6%; in the test on OVCAR-5 ovarian, 83.1%; in the test with OVCAR-4 ovarian, 39.8%; in the test with SK-OV-3 ovarian it was 95.7%. The growth was 83.6% in the test on IGROV1 ovarian; 81.6% in the test with OVCAR-3 ovarian; 62% with HS 578T breast; 66.8% with NCI/ADR-RES ovarian; 69.9% in the test with T-47D breast; 58.4% in the test with MDA-MB-435 melanoma. The growth with SW-620 colon is 91.1%; in the test on MCF7 breast it was 78.7%; in the test with HCT-116 colon, 51.7%; in the test with HCC-2998 colon it was 86.8%; with KM12 colon, 82.4%.

On to `C/C(=C(/c1ccc(O)cc1)c1ccc(Cl)cc1)c1ccccc1`, for which the growth with SR leukemia was -27.9% (active); in the test on RPMI-8226 leukemia, -45.9% (active); in the test on OVCAR-8 ovarian it was -53% (active); with OVCAR-5 ovarian, -85.3% (active); with OVCAR-4 ovarian it was -97.4% (active); with SK-OV-3 ovarian, -85.6% (active). Besides, the growth with IGROV1 ovarian is -73.1% (active); in the test with OVCAR-3 ovarian it was -92.5% (active); in the test on HS 578T breast, -37.6% (active); in the test on NCI/ADR-RES ovarian it was -71% (active); in the test with T-47D breast it was -13.5% (active); with MDA-MB-435 melanoma, -93.1% (active). Also, the growth in the test with SW-620 colon was -71.4% (active); with MCF7 breast it was -63.3% (active); with HCT-116 colon it was -69.4% (active); in the test on HCC-2998 colon, -74.9% (active); in the test with KM12 colon, -86.2% (active).

With `CC1CN(C(C)C)C(=S)N(c2ccccc2)C1=O` (stereo not drawn), the growth in the test on SR leukemia was 108%; in the test with RPMI-8226 leukemia, 120%; in the test with OVCAR-8 ovarian it was 97.6%; with OVCAR-5 ovarian, 90.7%; in the test with OVCAR-4 ovarian, 112%; in the test with SK-OV-3 ovarian, 106%. In addition, the growth is 81.5% with IGROV1 ovarian; 99.4% in the test with OVCAR-3 ovarian; 98% in the test on HS 578T breast; 92.7% in the test with NCI/ADR-RES ovarian; 166% in the test with T-47D breast; 96.3% in the test with MDA-MB-435 melanoma. The growth in the test on SW-620 colon was 108%; with MCF7 breast it was 96.7%; with HCT-116 colon it was 89.4%; with HCC-2998 colon it was 101%; in the test on KM12 colon it was 109%.
